This note sets out measurements from the supplement of paper PMC11402862.

This assay has as its system PPARalpha LBD (GAL4 fusion). The experiment in a line: luciferase reporter transactivation, fold of solvent control; higher = stronger receptor activation. Particulars: HEK293T, exposure time: 24 h. On the procedure: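 HEK293T cells were transiently transfected with a GAL4-DBD fused to the ligand-binding domain of a human nuclear receptor (PPARα, PPARγ, PPARδ, FXR, LXRα, PXR, RARα or CAR), the GAL4-(UAS)5-TK firefly luciferase reporter and a Renilla luciferase normalisation plasmid. Cells were exposed to compound for 24 h in 0.5% DMSO. Firefly/Renilla luciferase was expressed as fold of the solvent control (=1). Values are the mean of 2-3 biological replicates; receptor agonists were used as positive controls.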
In general terms: A reporter such as luciferase makes a cellular process visible.

Take `O=C(O)C(F)(F)C(F)(F)F` [perfluoropropanoic acid]: the luciferase reporter transactivation by setting is: (concentration: 1 µM) 1.08; (concentration: 5 µM) 1.01; (concentration: 10 µM) 1.07; (concentration: 25 µM) 1.03; (concentration: 50 µM) 1.12; (concentration: 100 µM) 1.78. The luciferase reporter transactivation runs as follows: (concentration: 250 µM) 1.42; (concentration: 500 µM) 1.98.

`NS(=O)(=O)C(F)(F)C(F)(F)C(F)(F)C(F)(F)C(F)(F)C(F)(F)C(F)(F)C(F)(F)F` [perfluorooctane sulfonamide] showed a luciferase reporter transactivation (concentration: 1 µM) of 0.788; a luciferase reporter transactivation (concentration: 2.5 µM) of 0.548; a luciferase reporter transactivation (concentration: 5 µM) of 0.904; a luciferase reporter transactivation (concentration: 10 µM) of 0.796; a luciferase reporter transactivation (concentration: 100 µM) of 1.2.
